We go through 153 variants from a collection of fitness landscapes (doi:10.1016/j.celrep.2020.107928).

Whole data set: some 81,000 sequences, median “one-hybrid fitness for binding NBS DNA” near -0.1, cut for the highest 2% near 0.36. The entries come from a sample that favours the highest values as a whole.

To fix the notation:
B1: Caulobacter ParB omega fusion; a variant is named by its letters at X, in order, B8GW30 (parent)
chain: MESVVVGEPGMSEGRRGLGRGLSALLGEVDAAPAQAPGEQLGGSREAPIEILQRNPDQPRRTFREEDLEDLSNSIREKGVLQPILVRPSPDTAGEYQIVAGERAWRAAQRAGLKTVPIMVRELDDLAVLEIGIIENVQRADLNVLEEALSYKVLMEKFERTQENIAQTIGKSXSHVANXMRLLXLPDEVQSYLVSGELTAXHARAIAAAADPVALAKQIIEGGLSVRETEALARKAPNLSAGKSKGGRPPRVKDTDTQALESDLSSVLGLDVSIDHRGSTGTLTITYATLEQLDDLCNRLTRGI

This experiment covers variants of B1. The experiment in a line: one-hybrid fitness for binding NBS DNA (the Noc-binding site; scaled: cognate 1, non-cognate 0); higher = stronger binding. The conditions noted are these: with NBS DNA site. Put shortly: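 Selection: bacterial one-hybrid in E. coli USO, HIS3 reporter with the site 19 bp from the promoter, 48 hours at 37°C on M9-minus-histidine plus 0.1 mM IPTG and 5 mM 3-AT. Libraries were Caulobacter ParB with four randomised specificity codons, sequenced on Illumina before and after selection. Fitness is the rescaled log change in variant-to-wild-type read ratio, anchored to the cognate and non-cognate sites.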
Turning to RQCR, the “one-hybrid fitness for binding NBS DNA” value came out at 0.394. With RQYS the figure was 0.322; with RQHN, at most 0.2. As to RQHP, the “one-hybrid fitness for binding NBS DNA” value was at most 0.2.

With RQCS, the “one-hybrid fitness for binding NBS DNA” value worked out at 0.278. With RQRN, the “one-hybrid fitness for binding NBS DNA” value was found to be 0.221. For the variant RQRS, the “one-hybrid fitness for binding NBS DNA” value was determined as 0.6.

Take RQCN: the “one-hybrid fitness for binding NBS DNA” value was at most 0.2. For TYVN, the “one-hybrid fitness for binding NBS DNA” value is at most 0.2. For the variant IGSF, the “one-hybrid fitness for binding NBS DNA” value is at most 0.2. With FTRC the figure was at most 0.2. With PRTW the figure was at most 0.2; with QTHF, at most 0.2; with QTHP, at most 0.2. With QTHD the figure was at most 0.2; with QTHN, 0.297; with QTHS, 0.585. With QSHY, the “one-hybrid fitness for binding NBS DNA” value amounted to 0.201.

With QTHH, the “one-hybrid fitness for binding NBS DNA” value stood at 0.44. For the variant QTHY, the “one-hybrid fitness for binding NBS DNA” value was determined as 0.384. Turning to YMSF, the “one-hybrid fitness for binding NBS DNA” value is at most 0.2. HSWC: the “one-hybrid fitness for binding NBS DNA” value was at most 0.2. ATGK: the “one-hybrid fitness for binding NBS DNA” value is at most 0.2. For YNLW, the “one-hybrid fitness for binding NBS DNA” value is at most 0.2.

As to DVCT, the “one-hybrid fitness for binding NBS DNA” value was at most 0.2.

Consider DEDT, for which the “one-hybrid fitness for binding NBS DNA” value is at most 0.2. Take PSQV: the “one-hybrid fitness for binding NBS DNA” value was at most 0.2. In the case of DYHC, the “one-hybrid fitness for binding NBS DNA” value is at most 0.2.

Turning to RKWK, the “one-hybrid fitness for binding NBS DNA” value is at most 0.2. On to AQNL, for which the “one-hybrid fitness for binding NBS DNA” value is at most 0.2. With RRHP the figure was at most 0.2; with RRHK, 0.267. With RRHH, the “one-hybrid fitness for binding NBS DNA” value amounted to 0.525.

In the case of RRHN, the “one-hybrid fitness for binding NBS DNA” value stood at 0.331. Take RRHD: the “one-hybrid fitness for binding NBS DNA” value is at most 0.2. In the case of RRHS, the “one-hybrid fitness for binding NBS DNA” value worked out at 0.681. VSMF: the “one-hybrid fitness for binding NBS DNA” value is at most 0.2. In the case of PDIW, the “one-hybrid fitness for binding NBS DNA” value was at most 0.2. Consider QIWA, for which the “one-hybrid fitness for binding NBS DNA” value is at most 0.2.

As for QCMA, the “one-hybrid fitness for binding NBS DNA” value was found to be 0.303.

Consider QITA, for which the “one-hybrid fitness for binding NBS DNA” value was at most 0.2. As to QRMA, the “one-hybrid fitness for binding NBS DNA” value was determined as 0.549.

QSWA: the “one-hybrid fitness for binding NBS DNA” value was at most 0.2. In the case of QRTA, the “one-hybrid fitness for binding NBS DNA” value came to 0.6. Consider QRCA, for which the “one-hybrid fitness for binding NBS DNA” value was found to be 0.609. With QRWA the figure was 0.432; with QACA, at most 0.2; with QSTA, 0.219. Turning to QHCA, the “one-hybrid fitness for binding NBS DNA” value was at most 0.2. With QSMA, the “one-hybrid fitness for binding NBS DNA” value was at most 0.2. FHAS: the “one-hybrid fitness for binding NBS DNA” value is at most 0.2. As to ENIG, the “one-hybrid fitness for binding NBS DNA” value is at most 0.2. Take LRKN: the “one-hybrid fitness for binding NBS DNA” value is at most 0.2.

For the variant PCWT, the “one-hybrid fitness for binding NBS DNA” value is at most 0.2.

In the case of QRIA, the “one-hybrid fitness for binding NBS DNA” value amounted to 0.436.

Take QRRA: the “one-hybrid fitness for binding NBS DNA” value is 0.674. With QRSA, the “one-hybrid fitness for binding NBS DNA” value amounted to 0.566. Take QPSA: the “one-hybrid fitness for binding NBS DNA” value was at most 0.2. With QRPA the figure was 0.207. Consider QSSA, for which the “one-hybrid fitness for binding NBS DNA” value was at most 0.2. On to QCIA, for which the “one-hybrid fitness for binding NBS DNA” value came out at 0.25. With QSLA the figure was at most 0.2. For the variant QWRA, the “one-hybrid fitness for binding NBS DNA” value is at most 0.2. As for QRLA, the “one-hybrid fitness for binding NBS DNA” value is 0.547. Take QCLA: the “one-hybrid fitness for binding NBS DNA” value worked out at 0.304.

In the case of DRRA, the “one-hybrid fitness for binding NBS DNA” value was at most 0.2. With TTVS the figure was at most 0.2; with YHRS, at most 0.2.

As for YKRY, the “one-hybrid fitness for binding NBS DNA” value is at most 0.2. Regarding IDDD, the “one-hybrid fitness for binding NBS DNA” value is at most 0.2. With SRTS the figure was at most 0.2; with TNTI, at most 0.2. With CWVC, the “one-hybrid fitness for binding NBS DNA” value was at most 0.2. With RTKL the figure was at most 0.2.

In the case of CLGT, the “one-hybrid fitness for binding NBS DNA” value is at most 0.2. For the variant QRYA, the “one-hybrid fitness for binding NBS DNA” value stood at 0.588. In the case of QPYA, the “one-hybrid fitness for binding NBS DNA” value is at most 0.2. Take QREA: the “one-hybrid fitness for binding NBS DNA” value was 0.288. With RATL the figure was at most 0.2. Regarding AQRI, the “one-hybrid fitness for binding NBS DNA” value is at most 0.2. With VVMC the figure was at most 0.2. On to QSSK, for which the “one-hybrid fitness for binding NBS DNA” value was at most 0.2. With QRHK the figure was 0.432; with QCHK, at most 0.2. Turning to QRPK, the “one-hybrid fitness for binding NBS DNA” value is at most 0.2.

As for QRRK, the “one-hybrid fitness for binding NBS DNA” value is 0.747.

QSCK: the “one-hybrid fitness for binding NBS DNA” value was at most 0.2. As for QRCK, the “one-hybrid fitness for binding NBS DNA” value amounted to 0.388. With QRSK the figure was 0.396. Regarding QSHK, the “one-hybrid fitness for binding NBS DNA” value was at most 0.2. Take QRWK: the “one-hybrid fitness for binding NBS DNA” value turned out to be 0.239.

In the case of QCCK, the “one-hybrid fitness for binding NBS DNA” value is at most 0.2. As for QCSK, the “one-hybrid fitness for binding NBS DNA” value is at most 0.2.

On to YTTG, for which the “one-hybrid fitness for binding NBS DNA” value is at most 0.2. As to PILC, the “one-hybrid fitness for binding NBS DNA” value is at most 0.2. Take GPWT: the “one-hybrid fitness for binding NBS DNA” value was at most 0.2.

As for TTST, the “one-hybrid fitness for binding NBS DNA” value is at most 0.2.

On to PSAI, for which the “one-hybrid fitness for binding NBS DNA” value was at most 0.2.

Consider LWNA, for which the “one-hybrid fitness for binding NBS DNA” value is at most 0.2.

Regarding HNMG, the “one-hybrid fitness for binding NBS DNA” value amounted to 0.257. As for QRDK, the “one-hybrid fitness for binding NBS DNA” value was at most 0.2. For the variant QCGK, the “one-hybrid fitness for binding NBS DNA” value was at most 0.2.

For QREK, the “one-hybrid fitness for binding NBS DNA” value was at most 0.2. With QCNK, the “one-hybrid fitness for binding NBS DNA” value is at most 0.2.

For the variant QRAK, the “one-hybrid fitness for binding NBS DNA” value is 0.373. As for QSGK, the “one-hybrid fitness for binding NBS DNA” value is at most 0.2.

Regarding QRGK, the “one-hybrid fitness for binding NBS DNA” value worked out at 0.445. As for QRFK, the “one-hybrid fitness for binding NBS DNA” value came to 0.295.

As to QRIK, the “one-hybrid fitness for binding NBS DNA” value was 0.213. With QCAK the figure was at most 0.2; with QRYK, 0.381; with QRNK, 0.488. Turning to TYVS, the “one-hybrid fitness for binding NBS DNA” value was at most 0.2.

In the case of MKIS, the “one-hybrid fitness for binding NBS DNA” value was at most 0.2. Regarding KICD, the “one-hybrid fitness for binding NBS DNA” value is at most 0.2.

In the case of FCSG, the “one-hybrid fitness for binding NBS DNA” value was at most 0.2. FRQA: the “one-hybrid fitness for binding NBS DNA” value is at most 0.2. With QRQK the figure was 0.365; with QCQK, at most 0.2; with QSQK, at most 0.2. With QPYT the figure was at most 0.2.

For GPRT, the “one-hybrid fitness for binding NBS DNA” value is 0.369. In the case of QNYT, the “one-hybrid fitness for binding NBS DNA” value is at most 0.2. In the case of GPYT, the “one-hybrid fitness for binding NBS DNA” value was at most 0.2. With QNRT the figure was 0.292. In the case of QCYT, the “one-hybrid fitness for binding NBS DNA” value was determined as 0.503. For QSYT, the “one-hybrid fitness for binding NBS DNA” value was 0.347. With QCRT, the “one-hybrid fitness for binding NBS DNA” value is 0.857.

Consider GCRT, for which the “one-hybrid fitness for binding NBS DNA” value is at most 0.2. Turning to QPRT, the “one-hybrid fitness for binding NBS DNA” value is at most 0.2. Consider QSRT, for which the “one-hybrid fitness for binding NBS DNA” value was 0.723. Turning to VDRR, the “one-hybrid fitness for binding NBS DNA” value was at most 0.2.

Consider QPAL, for which the “one-hybrid fitness for binding NBS DNA” value is at most 0.2. Take PSKA: the “one-hybrid fitness for binding NBS DNA” value was at most 0.2. With SGLS the figure was at most 0.2; with RPAY, at most 0.2; with SNWT, at most 0.2. On to PAIL, for which the “one-hybrid fitness for binding NBS DNA” value was at most 0.2. In the case of HYHS, the “one-hybrid fitness for binding NBS DNA” value is at most 0.2.

As for FRPV, the “one-hybrid fitness for binding NBS DNA” value was at most 0.2. With PPFR the figure was at most 0.2. Take QAYT: the “one-hybrid fitness for binding NBS DNA” value is 0.322.

For QART, the “one-hybrid fitness for binding NBS DNA” value turned out to be 0.716. On to QALT, for which the “one-hybrid fitness for binding NBS DNA” value worked out at 0.352. In the case of QLLT, the “one-hybrid fitness for binding NBS DNA” value was 0.33.

As to QLRT, the “one-hybrid fitness for binding NBS DNA” value amounted to 0.668.

As for QIRT, the “one-hybrid fitness for binding NBS DNA” value amounted to 0.608.

In the case of QHLT, the “one-hybrid fitness for binding NBS DNA” value turned out to be 0.337.

As to QHYT, the “one-hybrid fitness for binding NBS DNA” value was 0.359. With QIPT the figure was at most 0.2.

Take QLYT: the “one-hybrid fitness for binding NBS DNA” value was 0.355. QIYT: the “one-hybrid fitness for binding NBS DNA” value amounted to 0.335. With QHRT the figure was 0.681.
